Article PMC4336329 (PLoS ONE, 2015)
The whole screen tested about 310,000 compounds, of which about 14,000 (4.5%) showed an effect of 50% or more. The effect is printed as a negative number. The full list was thinned out, with strong results kept by preference.

Each molecule was assayed against human ether-à-go-go-related gene (hERG) potassium channel (human, UniProt Q12809) (assay: primary screen, population patch clamp on CHO cells stably expressing hERG; higher = less effect of the substance).
Chain of human ether-à-go-go-related gene (hERG) potassium channel (Q12809 whole entry, looked up): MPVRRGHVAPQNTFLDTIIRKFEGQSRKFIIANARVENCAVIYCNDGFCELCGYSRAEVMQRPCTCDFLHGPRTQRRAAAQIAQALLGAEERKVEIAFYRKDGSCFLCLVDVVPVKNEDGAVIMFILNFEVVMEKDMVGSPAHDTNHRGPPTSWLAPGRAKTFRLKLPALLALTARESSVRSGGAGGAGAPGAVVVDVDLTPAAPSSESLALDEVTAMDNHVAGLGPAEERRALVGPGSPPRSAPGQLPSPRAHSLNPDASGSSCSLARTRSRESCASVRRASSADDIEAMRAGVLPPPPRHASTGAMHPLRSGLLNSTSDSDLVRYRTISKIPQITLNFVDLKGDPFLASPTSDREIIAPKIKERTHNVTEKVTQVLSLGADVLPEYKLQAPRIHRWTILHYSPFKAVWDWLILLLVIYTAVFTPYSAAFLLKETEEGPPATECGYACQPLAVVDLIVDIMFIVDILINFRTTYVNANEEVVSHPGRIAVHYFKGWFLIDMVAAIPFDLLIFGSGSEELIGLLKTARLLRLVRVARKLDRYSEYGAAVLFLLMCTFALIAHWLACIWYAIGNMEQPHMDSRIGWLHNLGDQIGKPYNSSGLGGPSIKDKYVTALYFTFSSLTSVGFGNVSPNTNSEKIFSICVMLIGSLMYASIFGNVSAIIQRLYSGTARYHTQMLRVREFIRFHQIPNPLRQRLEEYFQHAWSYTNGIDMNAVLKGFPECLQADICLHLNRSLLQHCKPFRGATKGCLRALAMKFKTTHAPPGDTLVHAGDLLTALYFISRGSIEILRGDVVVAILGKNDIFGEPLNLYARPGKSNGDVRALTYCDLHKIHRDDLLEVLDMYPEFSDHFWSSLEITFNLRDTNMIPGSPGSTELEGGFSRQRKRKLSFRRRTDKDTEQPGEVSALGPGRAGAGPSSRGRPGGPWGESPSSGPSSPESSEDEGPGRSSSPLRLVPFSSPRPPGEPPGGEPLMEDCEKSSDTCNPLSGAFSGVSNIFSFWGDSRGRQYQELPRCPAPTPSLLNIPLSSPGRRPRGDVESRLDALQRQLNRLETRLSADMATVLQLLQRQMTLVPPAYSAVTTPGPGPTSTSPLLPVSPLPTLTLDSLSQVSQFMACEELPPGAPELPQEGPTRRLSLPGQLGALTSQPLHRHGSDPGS
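Note: peak tail current of the secondary pulse compared with the same well before compound.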

Row | Compound | hERG current change (%, negative = inhibition) at 10uM [%]
1 | COc1ccc(-c2cc(C(=O)N3CCN(c4cccc(C)c4C)CC3)c3ccccc3n2)cc1OC | 22.9
2 | O=C(COC(=O)c1cc(S(=O)(=O)N2CCOCC2)cs1)c1ccccc1 | -0.734
3 | O=C(COC(=O)c1ccc([N+](=O)[O-])cc1)Nc1cccnc1Cl | -1.85
4 | COCCCn1c(=N)c(C(N)=S)cc2c(=O)n3cccc(C)c3nc21 | -84.3
5 | O=C(Nc1cc(C(F)(F)F)ccc1N1CCCCC1)c1ccco1 | 21.2
6 | O=c1[nH]c(Sc2ccc([N+](=O)[O-])cc2[N+](=O)[O-])nc2ccccc12 | 9.99
7 | Cl.O=C(CN1CCN(c2ccc(F)cc2)CC1)NCc1cccs1 | -15.4
8 | O=C(NN1CCOCC1)c1sc2cccc(F)c2c1Cl | 9.93
9 | Cc1cccc(CN2CCN(C3CCCC3)C(CCO)C2)n1 (stereo not shown) | 3.1
10 | CCOc1ccc(S(=O)(=O)N2CCCCC2)cc1NC(=O)CSCc1c(C)noc1C | -39.5
11 | CCN1CCN(c2nc(Nc3ccccc3F)nc(N)c2[N+](=O)[O-])CC1 | -56.6
12 | CCOC(=O)C1CCN(C2=NC(=O)/C(=C/c3ccccc3OC)S2)CC1 | -22.9
13 | CC1(OC(=O)C2CCCC2)C(=O)C=C2C=C(c3ccsc3)N(CC3CC3)C=C2C1=O (stereo not shown) | -11.8
14 | CCCCOc1ccc(C(=S)N2CCC(C(N)=O)CC2)cc1 | 6.67
15 | Cc1ccccc1NC(=S)N(Cc1cccs1)C1CCCC1 | 5.42
16 | COc1nc(NC(C)(C)C)nc(Oc2ccc(=O)n(C)n2)n1 | 16.8
17 | CCOC(=O)Nc1c(O)ccc2oc(C)c(-c3ccccc3)c12 | -1.49
18 | O=C(O)C#Cc1cccc2ccccc12 | 29.8
19 | CC(C)N1CCC(N2CCN(Cc3ccc(-c4ccccc4Cl)o3)CC2CCO)CC1 (stereo not shown) | -66.6
20 | Cc1c2c(nc3ccccc13)CC(C)(C)CC2=O.Cl | 0.994
21 | O=C(Nc1ccc(Cl)cc1F)C1CC1c1ccccc1 (stereo not shown) | 12.6
22 | O=C(c1ccc(F)cc1)N1CCN(c2ncccn2)CC1 | -1.2

Row | Compound | hERG current change (%, negative = inhibition) at 10uM [%]
23 | c1ccc2c3c([nH]c2c1)C1(CCNCC1)NCC3 | -6.06
24 | Cc1ccc(CNC(=O)c2ccccc2NC(=O)CN2CCN(C)CC2)cc1 | -59.2
25 | Cc1ccc(C(=O)N(C)Cc2ccc(N3CCOCC3)cc2)cc1S(=O)(=O)NCc1ccccc1 | -55.6
26 | O=C1c2ccc(Oc3ccc([N+](=O)[O-])cc3)cc2C(=O)N1CCO | -52.8
27 | COc1ccc(C(CNC(=O)COc2ccc(F)cc2Cl)N2CCCCC2)cc1 (stereo not shown) | -8.7
28 | Cc1ccccc1N/N=C/c1sc(=O)n(Cc2cccc(C(=O)O)c2)c1Cl | 38.9
29 | COc1ccccc1-c1nnc2sc(-c3ccc(N(C)C)cc3)nn12 | -11
30 | Br.Cc1ccc(C2=CSC3=NCCN23)cc1 | -4.96
31 | Cc1ccc(S(=O)(=O)NC(CC(=O)NCC2CCCO2)c2ccco2)cc1 (stereo not shown) | 24.9
32 | Cc1ccc(C)c(S(=O)(=O)N/N=C/c2cccnc2)c1 | 7.65
33 | COc1cccc(CNC(=O)CCC2CCCN(Cc3cc(Cl)ccc3O)C2)c1 (stereo not shown) | -60.6
34 | O=C(O)C1CC(=O)N(CCc2ccc(F)cc2)C1 (stereo not shown) | -8.39
35 | CN(C)CCn1c(=O)n(C2CCCCC2)c(=O)c2c3c(sc21)CCCCC3 | -25.3
36 | CCCCOC(=O)c1ccc(NC(=O)c2ocnc2C)cc1 | -8.8
37 | Cc1cccc(-n2ncc3c(=O)[nH]c(SCC(=O)NCCC4=CCCCC4)nc32)c1 | 10.9
38 | Cc1ccc(OCC(=O)Nc2ccccc2F)cc1 | -0.548
39 | O=[N+]([O-])c1ccc(S(=O)(=O)N2CCC3(CC2)OCCN3S(=O)(=O)c2cccs2)cc1 | -50.4
40 | N#Cc1ccc(OCC(O)CS(=O)(=O)c2ccccc2)cc1 (stereo not shown) | -21
41 | Cc1ccc(NC(=S)N2CCC(O)CC2)c(C)c1 | 16.3
42 | O=S(=O)(c1ccc(F)cc1)N1CCC(n2cnc3ccccc32)CC1 | -39.7
43 | CSc1ccccc1C(=O)N1CCC2(CC1)CC(=O)c1ccccc1O2 | -61
44 | CC1(C(=O)N2CCN(c3ccc([N+](=O)[O-])cc3)CC2)CC1(Cl)Cl (stereo not shown) | -72.7

Row | Compound | hERG current change (%, negative = inhibition) at 10uM [%]
45 | CN1CCN(c2ccc(S(=O)(=O)N3CCCCC3)cc2NC(=O)COc2ccc([N+](=O)[O-])cc2)CC1 | -34.3
46 | COc1ccc(Br)cc1/C=N/N1C(=O)CSC1=S | 17.3
47 | CCOC(=O)Cn1nnnc1CN(CCc1ccccc1)Cc1cc2cc(CC)ccc2[nH]c1=O | -4.43
48 | CC(=O)Nc1ccc(Nc2ncnc3c2cnn3-c2ccccc2)cc1 | 12.9
49 | CCCNC(=O)Cn1nc(C(F)(F)F)c2c1CCCC2 | 9.29
50 | Cc1c(C(=O)O)oc2ccc(S(=O)(=O)NCCC3=CCCCC3)cc12 | 0.629
51 | C/C(=N\NC(=O)C(O)(c1ccccc1)c1ccccc1)c1ccc(C)o1 | -2.62
52 | O=C(Nc1ccc(S(=O)(=O)N2CCCCC2)cc1)c1ccccc1Cl | -73.1
53 | COc1ccc(Nc2nc3ccccc3n2C)cc1 | 11.3
54 | Cc1ccc(S(=O)(=O)N2CCCOC2CNC(=O)C(=O)NCc2ccc3c(c2)OCO3)cc1 (stereo not shown) | -13.4
55 | CN(C)S(=O)(=O)c1cccc(C(=O)Nc2ccccc2N2CCCCC2)c1 | 5.55
56 | CC(=O)Nc1ccc(NC(=O)c2c(-c3ccccc3)noc2C)cn1 | 15.9
57 | C=CCN(CC=C)C(=S)Nc1ccc(OC)c(OC)c1 | 10.3
58 | CCNc1nc(NCC)n2c(SCC(=O)Nc3ccccc3Cl)nnc2n1 | 11
59 | CCOc1cc(CN2CCCCCC2)ccc1OC | -3.28
60 | CCOC(=O)C1=NN(c2ccccc2)C(c2ccccc2)CC1=O (stereo not shown) | 5.31
61 | Cc1ccc(N=C(N(C)C)P(=O)(N(C)C)N(C)C)cc1 | 17.4
62 | COC(=O)CNC(=O)c1ccccc1C | 11.2
63 | C/C(=N/NC(=O)CN1CCN(S(=O)(=O)c2ccc(Br)cc2)CC1)c1ccco1 | -68.9
64 | Cc1ccc2nc(SCC(=O)Nc3cc([N+](=O)[O-])ccc3F)[nH]c2c1 | -57.4
65 | Nc1nc(COC(=O)C2CC(=O)N(Cc3ccccc3)C2)nc(Nc2ccccc2)n1 (stereo not shown) | -51.9
66 | CCOC(=O)C1CCCNC1=O (stereo not shown) | 14.8

Row | Compound | hERG current change (%, negative = inhibition) at 10uM [%]
67 | O=C(Nc1cccnc1)c1ccc(C(=O)Nc2cccnc2)cc1 | 29.7
68 | CCOC(=O)C1CCCN(c2nnnn2-c2ccccc2)C1 (stereo not shown) | -5.57
69 | CC1CCCCN1C(=O)COC(=O)c1ccc2c(c1)C(=O)N(Cc1ccco1)C2=O (stereo not shown) | -34.9
70 | COCC1CCCN(Cc2nc(-c3ccc4c(c3)OCO4)no2)C1 (stereo not shown) | -5.71
71 | CSCCC(NS(=O)(=O)c1ccc(C)cc1)C(=O)N1CCN(C(C)=O)CC1 (stereo not shown) | 3.56
72 | COc1ccc(C(CNC(=O)c2cccc(S(=O)(=O)Nc3ccccc3OC)c2)N2CCOCC2)cc1 (stereo not shown) | -46.1
73 | CCOc1cc(CNCCc2cccc(F)c2)ccc1OC.O=C(O)C(=O)O | -43.8
74 | CCn1c(CSCc2ccc(F)cc2)nnc1SCC(=O)N1CCN(c2ccccc2)CC1 | -58.6
75 | CCOC(=O)C(C)Oc1cccc2c(=O)n(CC(=O)NCc3ccc(F)cc3)ccc12 (stereo not shown) | -4.43
76 | CCOc1ccc(NS(=O)(=O)c2ccc(C(=O)NCC3(N4CCCCC4)CCCCC3)cc2)cc1 | -11
77 | CN(C)S(=O)(=O)N1CCC(C(=O)O)(c2ccccc2)CC1 | 18.7
78 | O=C(CNC(=O)c1cccs1)NCCN1CCN(c2ccccc2F)CC1 | -35.3
79 | S=c1[nH]nc(-c2ccc(Cl)cc2)n1/N=C/c1ccco1 | 14.3
80 | COC(=O)c1sccc1-c1ccc(C(N)=O)o1 | 7.97
81 | COc1ccc(NC(=O)COC(=O)Cc2c(F)cccc2Cl)cc1 | -0.319
82 | CCOC(=O)CC1COCCN1C(=O)c1ccc2oc(Cc3ccccc3)nc2c1 (stereo not shown) | 1.91
83 | CC1CCN(CCCCOc2ccccc2Br)CC1 | -48.9
84 | CC(C)CC(=O)NC(=S)N1CCN(c2ccc([N+](=O)[O-])cc2Cl)CC1 | -30.9
85 | O=C(N/N=C/c1ccccc1C(=O)O)c1ccncc1 | 18.3
